Source: PubChem BioAssay (National Center for Advancing Translational Sciences (NCATS))
D1 antag: antagonists of human D1 dopamine receptor; HEK293 TREx D1 cells, calcium flux, dopamine EC80; hits give low values; activity change, negative = inhibition, % at 10 µM; 360,000 tested, 3.2% active; AID 504652; in the data active means activity change below about -30%
Target sequence (P21728 whole entry, looked up): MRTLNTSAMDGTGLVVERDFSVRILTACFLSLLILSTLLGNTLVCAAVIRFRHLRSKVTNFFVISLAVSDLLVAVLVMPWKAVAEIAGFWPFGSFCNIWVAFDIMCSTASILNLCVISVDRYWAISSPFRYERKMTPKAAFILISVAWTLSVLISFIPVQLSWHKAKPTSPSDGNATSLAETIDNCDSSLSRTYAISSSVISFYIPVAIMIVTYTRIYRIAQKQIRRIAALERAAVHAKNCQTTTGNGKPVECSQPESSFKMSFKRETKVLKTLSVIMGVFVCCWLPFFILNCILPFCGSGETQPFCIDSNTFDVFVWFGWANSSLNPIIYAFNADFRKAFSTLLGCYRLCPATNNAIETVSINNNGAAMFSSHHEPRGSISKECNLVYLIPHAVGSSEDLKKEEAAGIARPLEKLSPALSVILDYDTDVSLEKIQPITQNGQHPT
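Kinetic fluorescence of a calcium dye serves as the read-out. D1-expressing Hek293 Trex cells, induced overnight at 30 C, are exposed to compound for 180 s before an EC80 dopamine addition, then read 180 s further.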
D3 ag: agonists of human D3 dopamine receptor; max activation, %; P35462; D3R DiscoveRx beta-arrestin cells, luminescence, 90 min; 410,000 tested, 0.58% active; in the data active means max activation above about 30%
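Cells at 1500/well, incubated overnight, then treated with pinned compounds (dopamine as control) for 90 min at 37 degrees C. DiscoveRx reagent added for 30 - 60 minutes at room temperature; luminescence read.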
D1 agonist: activates the human D1 dopamine receptor; P21728; HEK293 T-REx D1 cells, calcium flux, agonist mode; activation, % at 2 µM; 360,000 tested, 1% active; in the data active means activation above about 30%
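Agonism was scored from calcium flux recorded over 180 s (1 read/s) after pintool compound addition, following a 10-cycle baseline. Cells were inducible force-coupled HEK293 TREx D1, plated overnight at 30 C and loaded with no-wash calcium dye.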
D3 antag: D3 dopamine receptor (human) antagonism; D3R cells, DiscoveRx beta-arrestin luminescence, antagonist mode; hits give low values; max response, negative = inhibition, %; 360,000 tested, 2.5% active; in the data active means max response below about -50%
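Cells expressing the human receptor were seeded at 1500 cells/well, incubated overnight at 37 degrees C in 5% CO2, then exposed to library compounds with dopamine controls for 90 minutes at 37 degrees C before luminescent detection.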
D1 potentiator: potentiators of human D1 dopamine receptor; P21728; HEK293 TREx D1 cells, calcium flux, dopamine EC20 potentiation; potentiation, % at 10 µM; 360,000 tested, 0.036% active; in the data active means potentiation above about 30%
A number is an active result; n = inactive; x = not tested or not shown. This is a sample that favours compounds with a hit; in the whole collection about 6% have one here.

SMILES | D1 antag | D3 ag | D1 agonist | D3 antag | D1 potentiator
CC(=O)N1CCN(C(=O)c2oc3ccccc3c2C)CC1 | n | n | n | n | n
Cc1cccc(N2C(=O)CC(N3CCN(c4ccccn4)CC3)C2=O)c1 (centres undefined) | n | n | n | n | n
COc1cccc(CNC(=O)COC(=O)/C(C#N)=C/c2ccc(N(C)C)cc2)c1 | n | n | 74 | n | x
O=C(NCCN1CCN(c2ccccc2F)CC1)C1COc2ccccc2C1 (centres undefined) | -57.1 | n | n | x | n
CCN(CCO)Cc1csc2ccc(C(C)(C)C)cc12 | -82 | n | n | n | n
CCOc1ccccc1C(=O)Nc1ccc(S(=O)(=O)Nc2onc(C)c2C)cc1 | n | n | n | x | n
O=C(c1cccnc1)N1CCN(CCCc2ccccc2)CC1 | n | 52 | n | n | n
O=C(NCCCN1CCc2ccccc2C1)C1CCN(c2nnc(-n3cccc3)s2)CC1 | n | n | n | -82 | n
COc1ccc(CNC(=O)Cn2c(=O)oc3cc(S(=O)(=O)N4CCCCCC4)ccc32)cc1 | n | n | n | x | n
COc1ccc(S(=O)(=O)NCc2cccn2Cc2cccc(C)c2)cc1OC | n | n | n | x | n
CCOC(=O)c1cc(-c2ccccc2)n(CCC(=O)Nc2ccc(OC)c(Cl)c2)c1C | n | n | n | x | n
CCOC(=O)c1[nH]c(C)c(C(=O)NC2CCCCC2)c1C | -89 | n | n | n | n
O=C(Nn1c(O)c(C=C2N=c3ccccc3=N2)sc1=S)c1ccc(Cl)cc1 | n | n | n | n | n
CCN(c1ccccc1)S(=O)(=O)c1ccc(C(=O)NCC(c2cccs2)N(C)C)cc1 (centres undefined) | n | n | n | -52 | n
O=C1N/C(=C/c2ccc(N3CCOCC3)o2)C(=O)N1c1cccc(Cl)c1 | x | n | n | -74.7 | n
Cc1nn(CCC(=O)N2CCN(c3ccccc3)CC2)c(C)c1S(=O)(=O)N1CCCC1 | n | n | n | x | n
O=C(Nc1cccnc1)c1cc(-c2cccnc2)nc2ccc(Br)cc12 | n | 55 | n | n | n
CCN(CC)CCNc1nc2ccccc2n1C | -37 | n | n | n | n
CC(=O)Cn1cnc2sc(-c3ccccc3)cc2c1=O | -36.4 | n | n | n | n
CCC(NC(=S)NC1CCCCC1)c1ccc(C)cc1 (centres undefined) | -59 | x | n | x | n
CCOC(=O)c1c(C)[nH]c(CCC(=O)NCCCN2CCN(c3ccccc3F)CC2)c1C | n | n | n | x | n
O=C(NCCc1ccccc1)C1CCCN(c2ncnc3c2nc2n3CCCCC2)C1 (centres undefined) | n | n | n | n | n
CCn1cc(C(=O)NCCc2ccc(OC)c(OC)c2)c(=O)c2cc(S(=O)(=O)N3CCC(C)CC3)ccc21 | n | n | n | x | n
CCc1nnc(NS(=O)(=O)c2ccc(NC(=S)NC(=O)/C=C/c3ccccc3)cc2)s1 | n | n | n | -68 | n
O=[N+]([O-])c1cc2oc3c(c2c(C=NCc2ccccc2)c1O)CCCC3 | n | n | n | -85 | n
SMILES | D1 antag | D3 ag | D1 agonist | D3 antag | D1 potentiator
N#Cc1ccc(NC(=O)Nc2ccc(Oc3ccc(NC(=O)Nc4ccc(C#N)cc4)cc3)cc2)cc1 | n | n | n | n | n
Cc1ccc(NC(=O)CSc2nc3c(oc4ccccc43)c(=O)n2Cc2ccco2)cc1 | n | n | n | x | n
CCCS(=O)(=O)NCCc1csc2nc(-c3ccc(OC)cc3)nn12 | x | n | n | x | n
COc1ccc(-c2cc3nc(NCC4CCCCC4)n(C)c(=O)c3s2)cc1OC | x | 37 | x | n | x
O=C(CN1C(=O)c2cccnc2C1=O)c1ccccc1 | -31 | n | n | n | n
Cc1cc(OCCCn2c(CCNC(=O)C3CCCCC3)nc3ccccc32)ccc1Cl | n | n | 44 | x | n
CN1CCc2nc3sc(C(=O)Nc4ccccc4C(F)(F)F)c(N)c3cc2C1 | n | n | n | x | n
COc1cc(NC(=O)c2cc(-c3cccc(OC)c3)n[nH]2)cc(OC)c1 | n | n | n | x | n
COc1ccc(C(C#N)(CCC#N)CCC#N)cc1OC | n | n | n | n | n
